# Reference: article PMC7819943, “Rice protein-binding microarrays: a tool to detect cis-acting elements near promoter regions in rice”
# Over roughly 35,000 sequences, “fluorescence intensity (a.u.)” has its median near 10,000; the highest 2% begin near 52,000. The list comes from a sample in which the highest values are over-represented; it also holds similar and randomly drawn sequences.
# Biological target: T1, OsWOX13 (Oryza sativa, UniProt Q5QMM3 1-267)
# T1 sequence: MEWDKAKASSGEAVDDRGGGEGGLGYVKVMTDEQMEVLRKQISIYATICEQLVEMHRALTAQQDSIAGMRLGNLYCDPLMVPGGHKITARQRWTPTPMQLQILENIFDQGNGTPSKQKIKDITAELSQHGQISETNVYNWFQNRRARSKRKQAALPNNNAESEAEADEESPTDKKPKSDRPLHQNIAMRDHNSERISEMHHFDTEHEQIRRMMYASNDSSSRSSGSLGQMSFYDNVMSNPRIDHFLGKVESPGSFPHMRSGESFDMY
# Experiment: protein-binding microarray (RPBM); PBS, 2% BSA, 51.3 ng/ul salmon testes DNA, 50 uM zinc acetate, 200 nM TF, 25 C, 1 h; high values mean tight binding
# Details: protein: recombinant; tags: N-terminal polyhistidine and DsRed monomer fusion (pET32a); label: CyDye5-dUTP incorporated in the synthesized complementary strand; 3' TTTTT single-stranded linker to array surface; dsDNA, one strand shown
# Method in brief: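 The binding signal is fluorescence intensity per array feature (arbitrary units). Readings came from an Axon 4000B scanner after a washed, 2% BSA-blocked, double-stranded custom Agilent array had been incubated for 1 h at 25 °C with 200 nM protein and 50 µM zinc acetate. The protein was a Ni–NTA-purified transcription factor fused N-terminally to polyhistidine and DsRed, expressed in E. coli BL21-CodonPlus.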
row,Sequence,binding signal
1,ATTCTGATTGGCAAGTTGGTTATTCCTTTTCTGATTGGTTCGGAGTCACCTAGTGCAG,60700 fluorescence intensity (a.u.)
2,GATCATTTCAGTGATTAATTTAATTGGAAAAGTAATTCAACGGAGTCACCTAGTGCAG,6700 fluorescence intensity (a.u.)
3,CACATCAACCTGCACCAATCATGCCATCGAGATCACAACACGGAGTCACCTAGTGCAG,3970 fluorescence intensity (a.u.)
4,TTGATTGCTTGTTTGATTGGTGGTTCTTGAGCGAGAAGAGCGGAGTCACCTAGTGCAG,63300 fluorescence intensity (a.u.)
5,ATTAAATTTTAAAATTTAATTTTAAATTGATTTTGATATTCGGAGTCACCTAGTGCAG,42600 fluorescence intensity (a.u.)
6,ATATGATTAATATTTTATGCGATTAATATTTTATGCGTGACGGAGTCACCTAGTGCAG,41400 fluorescence intensity (a.u.)
7,AAAACAAATTTTATTATAAATATACGTTTAACTAACTTAGCGGAGTCACCTAGTGCAG,6070 fluorescence intensity (a.u.)
8,TGGCCAAATTCTGTCAATTGCATTTGATGGAGCTGGGCTTCGGAGTCACCTAGTGCAG,11200 fluorescence intensity (a.u.)
9,GTACCTACCAGTAATTAATCAGCAGGCTCACTGTAATCAACGGAGTCACCTAGTGCAG,3470 fluorescence intensity (a.u.)
10,GTTTAAAGAAATTGATGAAAGAAAAGCTTCATTGTTGGCTCGGAGTCACCTAGTGCAG,6180 fluorescence intensity (a.u.)
11,ATTAATTGGTCGTGTATTAGCAAACGATATATATATCGGTCGGAGTCACCTAGTGCAG,50500 fluorescence intensity (a.u.)
12,GCAAATTAACTTAATTAATAAGTTGAGCAGCCTGTAGGCCCGGAGTCACCTAGTGCAG,58200 fluorescence intensity (a.u.)
13,ACTAGTTAATCACGATTGATGGAAGCGGTTGATTGAATGACGGAGTCACCTAGTGCAG,51400 fluorescence intensity (a.u.)
14,CTAGATTGATCGAAATCCGTCAAGTTCATGAACCGTTAAGCGGAGTCACCTAGTGCAG,54400 fluorescence intensity (a.u.)
15,ATAGCTAATTTTCGGTATGTTACACCATCCATCTGCCATGCGGAGTCACCTAGTGCAG,5050 fluorescence intensity (a.u.)
16,TAGATGATTATTATGATAGGATTGATTTGTTTAGAGTCTTCGGAGTCACCTAGTGCAG,46100 fluorescence intensity (a.u.)
17,TGATGTTTCATCACTAATTTGTATTTGATAACCTGCATATCGGAGTCACCTAGTGCAG,5260 fluorescence intensity (a.u.)
18,GTTTTAGCTAATATTTAATTAATCATGTGCTAATGAGCTACGGAGTCACCTAGTGCAG,8590 fluorescence intensity (a.u.)
19,TCCAGGTGATGGTAATGATATTGACATGCCCTCATCTAGTCGGAGTCACCTAGTGCAG,3770 fluorescence intensity (a.u.)

row,Sequence,binding signal
1,TCTTGCCAACTGATTGATCGATCCTGGAAGCTTGCTGCTGCGGAGTCACCTAGTGCAG,37900 fluorescence intensity (a.u.)
2,GACTTGTAATTTGTAGCAGTGGTAAGAAATAAATCTGACCCGGAGTCACCTAGTGCAG,3900 fluorescence intensity (a.u.)
3,TCTCCAAGATTGATCCGCATCTCCAACTAAACCCTCTCCTCGGAGTCACCTAGTGCAG,7230 fluorescence intensity (a.u.)
4,TTTAAGATCATGATTAACATGACATTGAAGCATTACCACGCGGAGTCACCTAGTGCAG,5610 fluorescence intensity (a.u.)
5,AATTAATCAGCCAATCACAATCTCTCAAACTACACGGACTCGGAGTCACCTAGTGCAG,35500 fluorescence intensity (a.u.)
6,ATCATGATTGCATGATTGATTGCACATTTGCATCATTTCCCGGAGTCACCTAGTGCAG,63400 fluorescence intensity (a.u.)
7,TCATGGTGATTGCGGCATGAGAGAGTGAGGGTTCTGCGAGCGGAGTCACCTAGTGCAG,10300 fluorescence intensity (a.u.)
8,GTGATAATGTCCATCAATCTAGCAAATCATTCTCACAACGCGGAGTCACCTAGTGCAG,26800 fluorescence intensity (a.u.)
9,AGGGTGATTGACAGGTGGGTCCATCCCCTCACATGCCAGGCGGAGTCACCTAGTGCAG,64800 fluorescence intensity (a.u.)
10,TGATAGATGGAAAATAAATTGGTAAAATTAGTAGATGGGACGGAGTCACCTAGTGCAG,39700 fluorescence intensity (a.u.)
11,TTTAATTGTTATGAACACGACAATGTAATCGGATCATAGACGGAGTCACCTAGTGCAG,10100 fluorescence intensity (a.u.)
12,GGGAGAGAATGTGCTAATTAATTGCATGCATGCATGCACGCGGAGTCACCTAGTGCAG,12000 fluorescence intensity (a.u.)
13,GTATTAATCATGTTTTATCATCTAACAACAACGAAAATACCGGAGTCACCTAGTGCAG,7970 fluorescence intensity (a.u.)
14,CATGATTGCTCATCTTTGTATTAAAAGAAATAATTTATGTCGGAGTCACCTAGTGCAG,53500 fluorescence intensity (a.u.)
15,GATAGATTAATATATGATATATCTTTTCACAAACATACAACGGAGTCACCTAGTGCAG,10500 fluorescence intensity (a.u.)
16,ACCAATATATATATACTAATTAAATTTGTGGAACTTGGATCGGAGTCACCTAGTGCAG,4420 fluorescence intensity (a.u.)
17,CCATTAAATGCACAATGACACAATTTGAGGATCAGTTTAGCGGAGTCACCTAGTGCAG,3340 fluorescence intensity (a.u.)
18,ATTTTAAATTTATTATATGATGATTAATTTGGGAATGAGGCGGAGTCACCTAGTGCAG,28400 fluorescence intensity (a.u.)
19,ACACTAAATTAATGTATGCAATGTCCATTGGTAAATAACTCGGAGTCACCTAGTGCAG,14900 fluorescence intensity (a.u.)

row,Sequence,binding signal
1,GTTTAGCAAATCCAGCACCCATTATACAGACTTTCTATGCCGGAGTCACCTAGTGCAG,65500 fluorescence intensity (a.u.)
2,ATTGGCTAGATTGGAAGCAAGAGAAGCTGCAGCGAAGGCACGGAGTCACCTAGTGCAG,7860 fluorescence intensity (a.u.)
3,TGCTGGTTGATTGATTGATTGATGGACAAATAGGTAGATGCGGAGTCACCTAGTGCAG,56300 fluorescence intensity (a.u.)
4,TATTGATTGGTTCAGATGGAGACATGTGCAACTTCGTGCTCGGAGTCACCTAGTGCAG,61700 fluorescence intensity (a.u.)
5,TTCTGATTTGCCCCTATCTTATTGAGATTGCTTGTGTGATCGGAGTCACCTAGTGCAG,30600 fluorescence intensity (a.u.)
6,ATTGGACCTGAACACTGCTAATTAATTGGTATAAGTCATCCGGAGTCACCTAGTGCAG,8360 fluorescence intensity (a.u.)
7,AAAAGCACATGATTATATCTCATTTTATGGTCTTAGAGCACGGAGTCACCTAGTGCAG,3350 fluorescence intensity (a.u.)
8,TTTCAGCACATCATTCCAATTTCAATCATATTTCCAAACTCGGAGTCACCTAGTGCAG,4200 fluorescence intensity (a.u.)
9,GTCATTGATTGATCAAGGGATCAATGCAAAACAACGCATTCGGAGTCACCTAGTGCAG,20300 fluorescence intensity (a.u.)
10,TACATCCCTACTAATTGTGTCATGTATCAATAATGATATGCGGAGTCACCTAGTGCAG,3560 fluorescence intensity (a.u.)
11,CACCTGACTGATTGGATTGGTATCGATCCAAGCCTATCAGCGGAGTCACCTAGTGCAG,57100 fluorescence intensity (a.u.)
12,TTGATTGATCTTTGGTTGGATGGATGCTTGATGATGTGCTCGGAGTCACCTAGTGCAG,31900 fluorescence intensity (a.u.)
13,GTCTTAATTGAATGCATCAATTATACTTTTGCAGGAGTTTCGGAGTCACCTAGTGCAG,64900 fluorescence intensity (a.u.)
14,CTTACCTGCTTTAATTTATGCATAATGTTGCTTCATAAACCGGAGTCACCTAGTGCAG,6090 fluorescence intensity (a.u.)
15,GGATAGAATTGATTGAGCGAGAGAGAGAATTGAACACAAACGGAGTCACCTAGTGCAG,21200 fluorescence intensity (a.u.)
16,ATTAATGAACTGTGACATTTCCTTAATTTCATTTTGCTCTCGGAGTCACCTAGTGCAG,23800 fluorescence intensity (a.u.)
17,AGCTGTTCCAATTATGAACTCACTAACTTTACATAGAGGTCGGAGTCACCTAGTGCAG,3650 fluorescence intensity (a.u.)
18,GGGTTTCAATCATTTAGGTGGACGTCCACTCATTTATTGCCGGAGTCACCTAGTGCAG,16200 fluorescence intensity (a.u.)
19,TGCATAAGTGTTAAATTGACAGCCACTTGGTCTGTTCGTTCGGAGTCACCTAGTGCAG,21700 fluorescence intensity (a.u.)
